In PubChem BioAssay:
Activity calls are given as the source filed them.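 How the source made its calls: active means compounds killing one labelled cell type while sparing the other, by normalised counts and ratio limits, not self-fluorescent; inactive means the rest.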

Test: differential killing of epithelial or mesenchymal cells, primary screen, imaging, PC-3E GFP, TEM4-18 mCherry, co-culture (AID 1345086);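 further: cells exposed to compound for 72 h before imaging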;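 on red/green cell ratio (normalised): normalised mesenchymal count divided by normalised epithelial count so high means epithelial killing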
Settings: imaging cell counts, at 1 µM; for red/green cell ratio (normalised): actives lie on both sides, counts scaled to control wells, 1 = unselective
[1] = measured here: epithelial PC-3E GFP cell survival
[2] = measured here: mesenchymal TEM4-18 mCherry cell survival

Row | SMILES | red/green cell ratio (normalised) | normalised cell number [1] | normalised cell number [2]
1 | NCCC[C@H](N)CC(=O)NC1CNC(=O)[C@H]([C@H]2C[C@H](O)N=C(N)N2)NC(=O)/C(=C/NC(N)=O)NC(=O)[C@H](CO)NC(=O)[C@H](CO)NC1=O (stereo not given in full) | 0.82 (inactive) | 1.24 | 1.02
2 | COC(=O)c1ccc(C(CC(C)C)NC(C)=O)o1 (stereo not given) | 1 (inactive) | 1.11 | 1.12
3 | C/C(=C\CO)CC[C@H](C)CCC[C@H](C)CCCC(C)C | 1.12 (inactive) | 0.97 | 1.09
4 | C=CC(C)(C)c1cccc2[nH]c3c(c12)C[C@@H]1CC[C@@]2(O)C4=CC(=O)[C@@H]5O[C@@]4(CC[C@]2(C)[C@@]31C)CC5(C)C | 1 (inactive) | 1.11 | 1.11
5 | O=C(O)CNC(=O)c1ccc([C@H](O)c2ccccc2)cn1 | 0.86 (inactive) | 1.15 | 0.99
6 | Nc1cc2ccccc2[nH]c1=O | 0.91 (inactive) | 1.14 | 1.04
7 | COc1cc(/C=C/C(=O)O)cc(OC)c1O | 1.1 (inactive) | 1.09 | 1.2
8 | COC(=O)[C@@H](C)Oc1ccc(O)cc1 | 1.27 (inactive) | 0.93 | 1.18
9 | C=C1OC(=O)C23C(O)C(=O)CC(OC12)C3C (stereo not given) | 0.89 (inactive) | 1.19 | 1.06
10 | C[C@@H]1CC[C@H]2C(C)(C)C3CC12CC[C@@]3(C)O (stereo not given in full) | 0.98 (inactive) | 0.93 | 0.91
11 | COC(=O)[C@@H]1OC(=O)C2OC23[C@@]1(C)CCC1[C@@]2(C)CCC(=O)C(C)(C)C2C[C@@H](OC(C)=O)[C@]13C (stereo not given in full) | 1.04 (inactive) | 1.06 | 1.11
12 | COc1ccc(-c2coc3cc(OC)ccc3c2=O)cc1 | 0.82 (inactive) | 1.34 | 1.09
13 | CCN(Cc1cccc(S(=O)(=O)O)c1)c1cccc(C(=C2C=CC(=[N+](CC)Cc3cccc(S(=O)(=O)O)c3)C=C2)c2ccc(O)cc2S(=O)(=O)[O-])c1 | 0.88 (inactive) | 1.26 | 1.11
14 | CCN1CCN(c2c(F)cc3c(=O)c(C(=O)O)cn4c3c2OC[C@@H]4C)CC1 | 0.75 (inactive) | 1.34 | 1
15 | OC[C@H]1O[C@H](OC[C@H]2O[C@@H](O)[C@H](O)[C@@H](O)[C@@H]2O)[C@H](O)[C@@H](O)[C@H]1O | 0.93 (inactive) | 0.99 | 0.91
16 | COC1C(O)C(O)C(O)[C@@H](O)C1O (stereo not given in full) | 1.11 (inactive) | 0.95 | 1.05
17 | CC(=O)O[C@H]1C[C@@H](OC(C)=O)C(C)(C)C2C[C@@H](OC(C)=O)[C@]3(C)C(CC[C@@]4(C)[C@H](c5ccoc5)OC(=O)[C@H]5O[C@]543)[C@]21C (stereo not given in full) | 1.1 (inactive) | 0.93 | 1.02
18 | O=C(O)CCCCCCCC(O)C(O)CCCCCCO (stereo not given) | 1.02 (inactive) | 1.11 | 1.13
19 | CC[C@@H]1OC(=O)c2c(OC)cc(=O)oc21 | 1.1 (inactive) | 1.01 | 1.11
20 | O[C@@H]1[C@H](O)CO[C@H]1O | 0.77 (inactive) | 1.11 | 0.86

Row | SMILES | red/green cell ratio (normalised) | normalised cell number [1] | normalised cell number [2]
21 | COC(=O)[C@]12Oc3c(c(O)cc4c3C3C=C[C@]5(C4)C(=C(O)c4c(O)cc(C)cc4[C@@H]5OC(C)=O)C3=O)C(O)=C1C(=O)C=C[C@@H]2O | 0.99 (inactive) | 0.87 | 0.86
22 | COc1c(N2CC[C@@H](CN)C2)c(F)cc2c(=O)c(C(=O)NO)cn(C3CC3)c12 | 1.1 (inactive) | 1.04 | 1.15
23 | COc1ccc(-c2cc(=O)c3c(O)cc(OC)cc3o2)cc1 | 1.15 (inactive) | 1.08 | 1.24
24 | CC(C)[C@@H]1CC[C@@H](C)C[C@H]1OC(=O)c1ccccc1 | 1.07 (inactive) | 0.9 | 0.97
25 | OCC1O[C@H](O[C@H]2OC(CO)[C@@H](O)[C@@H](O)C2O)C(O)[C@H](O)[C@@H]1O (stereo not given in full) | 1.12 (inactive) | 1.01 | 1.13
26 | O=C1CC(c2ccc(O)cc2)Oc2ccccc21 (stereo not given) | 1.07 (inactive) | 1.01 | 1.08
27 | CC1CC(O)C2C=CC(CC(=O)O1)O2 (stereo not given) | 0.76 (inactive) | 0.7 | 0.53
28 | O=c1cc(-c2ccccc2)oc2ccc(O)cc12 | 1.07 (inactive) | 0.91 | 0.97
29 | COc1c(N2CC[C@@H](CN)C2)c(F)cc2c(=O)c(C(=O)O)cn(Cc3ccc(-c4ccccc4)cc3)c12 | 1.14 (inactive) | 0.86 | 0.98
30 | COc1ccc(-c2cc(=O)c3c(O)c(OC)c(O[C@H]4O[C@H](CO[C@@H]5O[C@@H](C)[C@H](O)[C@@H](O)[C@H]5O)[C@@H](O)[C@H](O)[C@H]4O)cc3o2)cc1 | 0.98 (inactive) | 1.05 | 1.03
31 | NCC1O[C@@H](OC2C(N)C[C@@H](N)C(OC3OC(CO)[C@@H](O)C(N)[C@H]3O)[C@H]2O)C(O)CC1O (stereo not given in full) | 1.05 (inactive) | 1.04 | 1.09
32 | COC(=O)C1O[C@H](OCc2ccccc2)[C@@H](OC(C)=O)[C@@H](OC(C)=O)C1OC(C)=O (stereo not given in full) | 0.86 (inactive) | 1.31 | 1.13
33 | CC(C)C1=CC2=CCC3[C@](C)(CCC[C@]3(C)C(=O)O)C2CC1 (stereo not given in full) | 1.12 (inactive) | 0.92 | 1.03
34 | COC(=O)C1O[C@H](O[Si](C)(C)C(C)(C)C)[C@@H](O)[C@@H](OC(=O)c2ccccc2)C1OC(=O)c1ccccc1 (stereo not given in full) | 0.98 (inactive) | 1.18 | 1.15
35 | COc1ccc(-c2oc3ccccc3c(=O)c2OC)cc1 | 0.92 (inactive) | 1.18 | 1.08
36 | O=Cc1ccccc1O[C@@H]1O[C@H](CO)[C@H](O)[C@@H](O)[C@H]1O | 0.97 (inactive) | 0.92 | 0.9
37 | Nc1nc(=S)c2ncn(C3O[C@H](CO)[C@@H](O)[C@H]3O)c2[nH]1 (stereo not given in full) | 0.83 (inactive) | 1.02 | 0.85
38 | C/C=C/[C@@H]1C=C[C@@H]2C[C@H](C)CC[C@H]2[C@]1(C)/C(O)=C1\C(=O)[C@H](CO)N(C)C1=O | 1.03 (inactive) | 0.99 | 1.01
39 | O=C(O)C(c1ccccc1)c1ccccc1 | 1.12 (inactive) | 1.01 | 1.13
40 | COC(=O)CCC(=O)NC(=O)Cc1ccccc1 | 0.93 (inactive) | 1.16 | 1.08

Row | SMILES | red/green cell ratio (normalised) | normalised cell number [1] | normalised cell number [2]
41 | C=C1C[C@]23C[C@@]1(O)CC[C@H]2[C@@]12C=C[C@H](O)[C@](C)(C(=O)O1)[C@H]2[C@@H]3C(=O)O | 1.1 (inactive) | 0.93 | 1.02
42 | O=C(NCC[C@H](O)C(=O)O)OCc1ccccc1 | 1.04 (inactive) | 1.09 | 1.14
43 | C[C@@H]1CC[C@@]23CCC4(C)[C@@](C=CC5[C@@]6(C)CCC(=O)C(C)(C)C6CC[C@]54C)(OC2=O)C3[C@H]1C (stereo not given in full) | 1.03 (inactive) | 0.95 | 0.98
44 | CC(=O)C(C)(C)[C@H]1OC2CC[C@@]3(C)[C@@](O)(CC[C@H]4Cc5c([nH]c6ccccc56)[C@@]43C)C2=CC1=O (stereo not given in full) | 0.87 (inactive) | 1.15 | 1
45 | O=c1c(O)c(-c2ccccc2)oc2cc(O)cc(O)c12 | 0.9 (inactive) | 1.07 | 0.96
46 | COc1c(N2CC[C@@H](CN)C2)c(F)cc2c(=O)c(C(=O)O)cn(CCCCN3C(=O)c4ccccc4C3=O)c12 | 1 (inactive) | 1.09 | 1.09
47 | O=C1OCC[C@@H]1Oc1ccc(Oc2cnc3ccc(Cl)cc3n2)cc1 | 0.83 (inactive) | 1.22 | 1.01
48 | Cc1nc(COP(=O)(O)O)cc(CN(CCN(CC(=O)O)Cc2cc(COP(=O)(O)O)nc(C)c2[O-])CC(=O)O)c1[O-].[Mn+2] | 0.88 (inactive) | 1.27 | 1.12
49 | CC1(C)C(=O)C=C[C@@]2(C)C1C=C[C@]1(C)C2CC[C@@]2(C)[C@H](c3ccoc3)OC(=O)[C@H]3O[C@]321 (stereo not given in full) | 1.3 (inactive) | 0.56 | 0.73
50 | COc1cc(N)cc(OC)c1 | 0.94 (inactive) | 0.97 | 0.91
51 | COc1cccc(Oc2c(O)cc(C)cc2CC(=O)c2cc(C)cc(O)c2C(=O)c2c(O)cccc2O)c1C(=O)O | 1.1 (inactive) | 1.09 | 1.21
52 | CN[C@H]1[C@@H](O[C@@H]2[C@@H](O[C@@H]3[C@@H](O)[C@H](O)[C@@H](N=C(N)N)[C@H](O)[C@H]3N=C(N)N)O[C@H](C)[C@@]2(O)CO)O[C@H](CO)[C@@H](O)[C@@H]1O | 0.84 (inactive) | 1.23 | 1.03
53 | CC(=O)OCC1O[C@H](Sc2ccc(C)cc2)[C@@H]2[C@@H](OC(=O)N2Cc2ccccc2)C1OC(C)=O (stereo not given in full) | 0.83 (inactive) | 1.3 | 1.08
54 | CC1(C)C2CC(=O)[C@@]3(C)C4=CC(=O)O[C@@H](C(=O)O)[C@]4(C)CCC3[C@@]2(C)[C@@H](O)C[C@H]1O (stereo not given in full) | 0.95 (inactive) | 1.05 | 0.99
55 | N=c1ccn2c(n1)O[C@@H]1[C@@H](O)[C@H](CO)O[C@@H]12 | 0.99 (inactive) | 0.27 | 0.27
56 | COc1cc(O)c2c(c1C)C(C(C)=O)COC2=O (stereo not given) | 0.88 (inactive) | 0.32 | 0.28
57 | NC(CSCSCC(N)C(=O)O)C(=O)O (stereo not given) | 1.19 (inactive) | 0.91 | 1.08
58 | CC(C)[C@H]1COC(=S)N1C(C)CC(=O)N1CCOC1=O (stereo not given in full) | 1.02 (inactive) | 1.09 | 1.11
59 | Oc1ccc2c(c1)OCC1(O)Cc3cc(O)c(O)cc3C21 (stereo not given) | 1.17 (inactive) | 1.12 | 1.31
60 | CCN1CC(CCN2CCOCC2)C(C(c2ccccc2)c2ccccc2)C1=O (stereo not given) | 0.72 (inactive) | 1.12 | 0.81
